Compound activity: PubChem, National Center for Advancing Translational Sciences (NCATS)
Pf Dd2 inh: inhibitors of Plasmodium falciparum Dd2 growth; AID 1347417; 4.3% of 120,000 active; P. falciparum Dd2 growth, SYBR Green, 72 h; Potency, µM (top dose mostly 28.9 µM), for the others: at the top dose activity, negative = inhibition, most hits filed as inhibitors; active = well fitted inhibition curve with a large enough effect;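 note: plate controls were DMSO vehicle for no effect and reference drug for full effect; nearly all actives have a fitted effect of over 65% in size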
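Infected erythrocytes (Dd2, 0.3% parasitemia, 2.5% hematocrit final) are added to compound in RPMI-1640/Albumax II medium, grown 72 h at 37C in low oxygen, then lysed with saponin/Triton-X containing SYBR Green and read by fluorescence.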
* = called active by the depositor; i = inactive; [ ] = remark or other dose. The full list was thinned out, with hits kept by preference. Potency is the fitted concentration of half-maximal effect.

SMILES	Pf Dd2 inh
O=C1CCC2(C(=O)NCCCN3CCOCC3)CCCC=C2N1c1ccccc1 (stereo not given)	-20.5%
COc1cccc(CN2C(=O)OC3(CCN(C(=O)C4CCC4)CC3)C2(C)c2cccnc2)c1 (stereo not given)	i
O=S(=O)(c1ccc2c(c1)CCC2)N1CCCC(Cn2c(C3CC3)nc3cccnc32)C1 (stereo not given)	i
COCCN1CCC(N2CCN(C(=O)C3CCCCC3)CC2)C1=O (stereo not given)	-13.2%
COc1ccc(Cn2ccc3nc(C)c(C(=O)N4CCN(c5cccc(OC)c5)CC4)cc3c2=O)cc1	12.6µM*
O=C1NCCC[C@@H]1NC(=O)[C@H]1CN(C(=O)c2cccc(F)c2)CCN1C(=O)c1cncnc1	-3.9%
O=C([C@@H]1C[C@H](Oc2cccnc2)CN1S(=O)(=O)Cc1ccccc1F)N1CCOCC1	9.8%
O=C1CC(c2ccccc2)N(C(=O)CNS(=O)(=O)c2ccccc2)CCCCCN1 (stereo not given)	-18.7%
NC1CCCN(c2cc(N3CCCC3)ncn2)C1 (stereo not given)	-5.8%[5.79 µM]
CCOc1ccccc1NC(=O)c1c(NC(=O)COc2ccc(Cl)cc2)sc2c1CCCCC2	i
O=C(CC1CCOCC1)N1CCC(Cc2ccccc2)CC1	19.2%
Cc1ccc(Cl)cc1N1CCN(C(=O)c2cc3ccc4cccnc4c3[nH]2)CC1	-2.1%
Cc1cccc(OCC2(CNCc3ccccn3)C[C@@H](O)[C@@H](O)C2)n1 (stereo not given in full)	-16.7%
COc1ccc(CCNc2ncnc3c2c(-c2ccccc2)cn3-c2cccc(Cl)c2)cc1OC	8.91µM*
CC1=C[C@@H](CNS(=O)(=O)c2ccccc2)[C@H](C(C)C)C[C@H]1Cc1nnc(-c2ccncc2)o1	-11.2%
Cc1cc(N2CCN(C)CC2)nc2ccc(NC(=O)Nc3cccc(Cl)c3)cc12	1µM*
CN1c2cc(C(=O)Nc3cccc(F)c3)ccc2C(=O)N2CCCCC21 (stereo not given)	-11.4%
CCN1CC(C(=O)NCc2csc(-c3ncccn3)n2)CCC1=O (stereo not given)	-3.2%
Cc1nc(CN2CCN(c3nccc(-c4cccnc4)n3)CC2)cs1	-26.6%
O=C1NCc2ccccc2CC12CCCN2Cc1ccc(O)cc1O (stereo not given)	-7.7%
CCC(=O)N1CCc2nc(N3CCN(Cc4cccnc4)CC3)sc2C1	i
C#CCNC(=O)c1nc(-c2ccc([S+](C)(=O)[O-])cc2)c2cnccn12	i
CCOC(=O)c1cccc(NC(=O)CCn2c(-c3ccc(F)cc3)cc(C(=O)OCC)c2C)c1	0.1µM*
Cc1cnn(C2(C(=O)O)CCN(C(=O)c3cnn4cccnc34)CC2)c1	-10.7%
CC(C)C1c2nccn2CCCN1C(=O)CCn1cccn1 (stereo not given)	-15.1%
SMILES	Pf Dd2 inh
O=C1CO[C@H]2CCN(Cc3ccccc3)CC[C@@H]2N1CCc1cccnc1	-10.5%[44.1 µM]
CC(=O)Nc1ccc(C2(C(=O)N3CCC(N4CCCCC4)CC3)CCCCC2)cc1	12.6µM*
O=C(Nc1cccc(F)c1)N1Cc2[nH]cnc2C[C@H]1c1nc(-c2ccccc2)no1	-24.1%[44.1 µM]
CCOc1ccc(NC(=O)CCn2c(-c3ccc(F)cc3)cc(C(C)=O)c2C)cc1	i
COCC(c1ccccn1)N(C)C(=O)c1cc(S(N)(=O)=O)ccc1F (stereo not given)	14.1%
O=C(Cn1ncc2c3ccccc3n(Cc3ccccc3F)c2c1=O)N1CCCCCC1	10µM*
CNC(=O)[C@@H](c1ccccc1OC)N1CCC[C@H]1C(=O)N1CCOCC1	1.4%[44.1 µM]
CC1(c2ccccc2)N(Cc2ccccc2C#N)C(=O)OC12CCN(C(=O)Cc1ccc(O)cc1)CC2 (stereo not given)	i
CC(C)CN1CCOC[C@H](Oc2ccc(C(F)(F)F)cc2)C1	i
O=C(Nc1cccc(-c2ccc(N3CCOCC3)nn2)c1)Nc1ccc2c(c1)CCC2	i
COc1ccc(CC(=O)N[C@H]2[C@H](O)[C@H](O)C[C@@H]2c2ccc(C(F)(F)F)cc2)cc1	-15.4%[44.1 µM]
CCCN1CCC2(CCN(C(=O)c3ccccc3F)CC2)Oc2ccccc21	i
COC(=O)[C@@H]1Cc2ncn(Cc3ccccc3)c2CN1S(=O)(=O)c1cccc(C(F)(F)F)c1	i
Cc1cc(C)cc(NC(=O)c2ccc3c(c2)N(C)C2CCCCCN2C3=O)c1 (stereo not given)	i
COc1ccc(-c2noc([C@@H]3C[C@@H](O)CN3Cc3ccc(F)cc3)n2)cc1	i
Cc1cc(N2CCC(C(=O)NCCC(C)C)CC2)n2nc(C)c(-c3ccc(Cl)cc3)c2n1	58.6%
COc1cccc(CN2CCNC(=O)C2CC(=O)NCc2ccon2)c1OC (stereo not given)	7.2%
CC1=NOC2(CCN([S+](=O)([O-])c3cccs3)C2)C1 (stereo not given)	-5.4%[44.1 µM]
CN(CCc1noc(C2CC2)n1)c1ncncc1C(=O)O	0.7%
CC(=O)c1cccc(-n2c(=O)c3c4c(sc3n(CC(=O)Nc3ccccc3F)c2=O)CN(C(C)=O)CC4)c1	17.1%
